Where a name gives a salt, the structure may show the parent alone. ± gives the standard error. The whole screen tested about 1,300 compounds, of which about 75 (6%) showed an effect of 50% or more. This excerpt belongs to a sample that is enriched for strong results.
Tested on: Trichoderma virens ATCC 9645
Assay: growth yield (OD600) relative to untreated control; higher = less growth inhibition
Settings: compound concentration: 100 uM
Summary of the method: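 For each 96-well plate, 100 μl aliquots were prepared with Trichoderma virens ATCC 9645 spores suspended at 15,000 spores ml^−1 in potato dextrose broth. The spores had been harvested from potato dextrose agar plates after 7 days. Library compounds were present at 100 μM final, some wells also receiving a biocide at 200 ng ml^−1, and plates were grown at 30 °C with OD600 read on a BioTek EL800 at 40 h and 72 h. Reported growth, relative to the control lacking both agents, is the mean of duplicate screens.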

| Compound | growth yield (40 h) | growth yield (72 h) |
| --- | --- | --- |
| CC(C)n1c(/C=C/C(O)CC(O)CC(=O)O)c(-c2ccc(F)cc2)c2ccccc21 (stereo not drawn) [Fluvastatin sodium salt] | 1.91 ± 1.3% | 1.78 ± 0.94% |
| CCCCCCCCCCCCCCCC[N+](C)(C)CCN(Cc1ccc(OC)cc1)c1ncccn1 [Thonzonium bromide] | 0% | 0% |
| COc1ccc(-c2cc(=S)ss2)cc1 [Anethole-trithione] | 76.4 ± 9.1% | 77.5 ± 7.2% |
| N=C(N=C(N)N)N1CCOCC1 [Moroxidine hydrochloride] | 106 ± 4.3% | 104 ± 1.9% |
| COc1ccccc1O [Guaiacol] | 103.9 ± 0.95% | 102.7 ± 0.32% |
| CCOC(=O)O[C@]1(C(=O)OCCl)CC[C@H]2[C@@H]3CCC4=CC(=O)C=C[C@]4(C)[C@H]3[C@@H](O)C[C@@]21C [Loteprednol etabonate] | 97.7 ± 3.6% | 97.4 ± 3.5% |
| CN(C)CCN(Cc1ccc(Cl)cc1)c1ccccn1 [Chloropyramine hydrochloride] | 98.8 ± 1.9% | 96.2 ± 2.6% |
| CC(C)[C@H](N)C(=O)OCCOCn1cnc2c(=O)nc(N)[nH]c21 [Valacyclovir hydrochloride] | 102% | 103% |
| CC(CN(C)C)C(C)(O)Cc1ccc(Cl)cc1 (stereo not drawn) [Clobutinol hydrochloride] | 105 ± 3.5% | 104 ± 2.5% |
| CCC(=O)[C@@]1(C)[C@H](C)C[C@H]2[C@@H]3CCC4=CC(=O)C=C[C@]4(C)[C@H]3[C@@H](O)C[C@@]21C [Rimexolone] | 112 ± 14% | 106 ± 8.3% |
| CC1(C)O[C@@H]2C[C@H]3[C@@H]4C[C@H](F)C5=CC(=O)C=C[C@]5(C)[C@H]4[C@@H](O)C[C@]3(C)[C@]2(C(=O)CO)O1 [Flunisolide] | 100.5 ± 0.48% | 96.5 ± 1.3% |
| CN(C)CCOC(c1ccccc1)c1ccccc1 [Diphenhydramine hydrochloride] | 99.9 ± 5.2% | 99.4 ± 3.1% |
| c1ccc2c(CC3=NCCN3)cccc2c1 [Naphazoline hydrochloride] | 101 ± 2.4% | 100% |
| COc1ccc2[nH]cc(CCNC(C)=O)c2c1 [Melatonin] | 101% | 97.3% |
| Nc1nc(=O)c2nc(CNc3ccc(C(=O)N[C@@H](CCC(=O)O)C(=O)O)cc3)cnc2[nH]1 [Folic acid] | 102 ± 1.4% | 104.7 ± 0.42% |
| CC/C(=C(\c1ccccc1)c1ccc(OCCN(C)C)cc1)c1ccccc1 [Tamoxifen citrate] | 1.11 ± 0.48% | 1.26 ± 0.21% |
| CN(C/C=C/c1ccccc1)Cc1cccc2ccccc12 [Naftifine hydrochloride] | 15.6 ± 1.6% | 55.5 ± 4.3% |
| Cc1cc(NS(=O)(=O)c2ccc(N)cc2)no1 [Sulfamethoxazole] | 40 ± 4.8% | 82.9 ± 2.1% |
| CN(C)C(=N)NC(=N)N [Metformin hydrochloride] | 105 ± 7.2% | 103 ± 5.3% |
| NC[C@@H]1O[C@H](O[C@H]2[C@@H](O)[C@H](O[C@@H]3[C@@H](O)[C@H](N)C[C@H](N)[C@H]3O[C@H]3O[C@H](CO)[C@@H](O)[C@H](O)[C@H]3N)O[C@@H]2CO)[C@H](N)[C@@H](O)[C@@H]1O [Paromomycin sulfate] | 102.6 ± 0.32% | 96.59 ± 0.32% |

| Compound | growth yield (40 h) | growth yield (72 h) |
| --- | --- | --- |
| COc1ccc(CN(CCN(C)C)c2ccccn2)cc1 [Pyrilamine maleate] | 101 ± 1.1% | 103 ± 1.5% |
| CC(=O)Oc1cc(C(F)(F)F)ccc1C(=O)O [Triflusal] | 94.5 ± 2.4% | 91.77 ± 0.32% |
| CCOC(=O)N1CCC(=C2c3ccc(Cl)cc3CCc3cccnc32)CC1 [Loratadine] | 19.2 ± 12% | 73.6% |
| CC1(C)O[C@@H]2C[C@H]3[C@@H]4CCC5=CC(=O)C=C[C@]5(C)[C@H]4[C@@H](O)C[C@]3(C)[C@]2(C(=O)CO)O1 [Desonide] | 109 ± 11% | 98.7 ± 6.6% |
| CCOC(=O)[C@@](C)(N)Cc1ccc(O)c(O)c1 [Methyldopate hydrochloride] | 104 ± 5.2% | 97.85 ± 0.94% |
| Clc1ccc(CSC(Cn2ccnc2)c2ccc(Cl)cc2Cl)cc1 (stereo not drawn) [Sulconazole nitrate] | 2.22 ± 0.64% | 1.78 ± 0.52% |
| O=P(O)(O)C(O)(Cn1ccnc1)P(=O)(O)O [Zoledronic acid hydrate] | 108 ± 4.5% | 109 ± 1.6% |
| CCn1cc(C(=O)O)c(=O)c2cnc(N3CCNCC3)nc21 [Pipemidic acid] | 94.4 ± 3.5% | 92.7% |
| CC(C)(C)NC(=O)[C@H]1CC[C@H]2[C@@H]3CC[C@H]4NC(=O)C=C[C@]4(C)[C@H]3CC[C@]12C [Finasteride] | 84 ± 5.9% | 81.1 ± 2% |
| CN(C)CCCN1c2ccccc2Sc2ccc(C(F)(F)F)cc21 [Triflupromazine hydrochloride] | 74.66 ± 0.32% | 92.1 ± 2.1% |
| CC(C)(CO)C(O)C(=O)NCCCO (stereo not drawn) [Panthenol (D)] | 100 ± 4.5% | 98.1 ± 3% |
| Cc1cnc(C(=O)NCCc2ccc(S(=O)(=O)NC(=O)NC3CCCCC3)cc2)cn1 [Glipizide] | 103.7 ± 0.48% | 104.3 ± 0.52% |
| CCCC(=O)Nc1ncnc2c1ncn2[C@@H]1O[C@@H]2COP(=O)(O)O[C@H]2[C@H]1OC(=O)CCC [Bucladesine sodium salt] | 97.69 ± 0.79% | 97.75 ± 0.42% |
| Nc1ccc(C(=O)O)c(O)c1 [4-aminosalicylic acid] | 93.1% | 89.36 ± 0.42% |
| Cc1c(F)c(N2CCNC(C)C2)cc2c1c(=O)c(C(=O)O)cn2C1CC1 (stereo not drawn) [Grepafloxacin] | 99.9 ± 1.4% | 97.53 ± 0.63% |
| O=C(CCCCC(=O)Nc1c(I)cc(I)c(C(=O)O)c1I)Nc1c(I)cc(I)c(C(=O)O)c1I [Iodipamide] | 103 ± 1.1% | 101.6 ± 0.32% |
| NC(=O)c1cc[n+](CC2=C(C(=O)[O-])N3C(=O)[C@@H](NC(=O)[C@@H](c4ccccc4)S(=O)(=O)O)[C@H]3SC2)cc1 [Cefsulodin sodium salt] | 95 ± 4.8% | 99.3 ± 3.2% |
| COc1cc2nc(N3CCN(C(=O)c4ccco4)CC3)nc(N)c2cc1OC [Prazosin hydrochloride] | 105 ± 5.7% | 101 ± 1.4% |
| Nc1c2ccccc2nc2ccccc12 [Aminacrine] | 98.64 ± 0.48% | 96.9 ± 2.9% |
